The panel holds about 83,000 compounds, 20% with a hit somewhere; the sample as a whole holds those more often.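 Growth was measured after 48 h exposure to one concentration of compound in 96-well plates. Values under 10 count as active.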 Values without a mark were called inactive. Active and inactive are the calls of the source.
Tests used:
Assay in all cases: NCI-60 one-dose screen, 48 h (100 = growth as untreated, 0 = no growth, -100 = all killed)
Conditions in all cases: 10 µM unless noted
DU-145 prostate = tested on: DU-145 prostate
K-562 leukemia = tested on: K-562 leukemia
MDA-MB-231 breast = tested on: MDA-MB-231 breast
RXF 393 renal = tested on: RXF 393 renal
SF-268 CNS = tested on: SF-268 CNS
SF-295 CNS = tested on: SF-295 CNS
SF-539 CNS = tested on: SF-539 CNS
UACC-257 melanoma = tested on: UACC-257 melanoma
M14 melanoma = tested on: M14 melanoma
HCT-15 colon = tested on: HCT-15 colon
HT29 colon = tested on: HT29 colon
SNB-75 CNS = tested on: SNB-75 CNS
SNB-19 CNS = tested on: SNB-19 CNS
U251 CNS = tested on: U251 CNS
PC-3 prostate = tested on: PC-3 prostate
SK-MEL-5 melanoma = tested on: SK-MEL-5 melanoma
UACC-62 melanoma = tested on: UACC-62 melanoma
LOX IMVI melanoma = tested on: LOX IMVI melanoma
SK-MEL-28 melanoma = tested on: SK-MEL-28 melanoma
MALME-3M melanoma = tested on: MALME-3M melanoma

Compound | growth (DU-145 prostate) | growth (K-562 leukemia) [%] | growth (MDA-MB-231 breast) | growth (RXF 393 renal) | growth (SF-268 CNS) [%] | growth (SF-295 CNS) | growth (SF-539 CNS) | growth (UACC-257 melanoma) [%] | growth (M14 melanoma) [%] | growth (HCT-15 colon) [%] | growth (HT29 colon) | growth (SNB-75 CNS) | growth (SNB-19 CNS) [%] | growth (U251 CNS) | growth (PC-3 prostate) | growth (SK-MEL-5 melanoma) | growth (UACC-62 melanoma) | growth (LOX IMVI melanoma) | growth (SK-MEL-28 melanoma) | growth (MALME-3M melanoma) [%]
CCOc1cccnc1/C=N/NC(N)=S | 34.4% | 31.4 | 49.6% | 61.4% | 32.9 | 5.53% (active) | 47.7% | 95.7 | 42.4 | 40.2 | 56.7% | 68.7% | 69.4 | 36.1% | 37.3% | 55.4% | 50.6% | 35.9% | 76.1% | –
Clc1ccc(/C=C/c2nc(Nc3ccc(Cl)cc3)c3ccccc3n2)cc1 | 118% | 103 | 93.7% | – | 102 | 100% | 96.1% | 98.9 | – | 99 | 112% | – | 100 | 100% | 99.2% | 96.9% | 93.2% | 97.1% | 117% | 105
COc1cc2oc3cc(C)oc(=O)c3c2cc1OC | 99.6% | 128 | 99.4% | 104% | 108 | 89.7% | 94.8% | 92.8 | 102 | 91.9 | 91.5% | 103% | 86.8 | 102% | 98.4% | 95.1% | 90.9% | 103% | 115% | –
COc1cc2oc(-c3cccc(C(=O)Nc4ccc(C)cc4)c3)cc(=O)c2c(OC)c1OC | 48.2% | 28 | – | -7.43% (active) | 57.7 | -47% (active) | 45.8% | 29.9 | – | 17.6 | 11.2% | 45.5% | 67.9 | 42.1% | 45% | -60.3% (active) | -33.8% (active) | -7.81% (active) | 7.12% (active) | 27.3
O=C1CSC(c2ccccc2)N1c1ccccc1 (stereo not drawn) | 107% | 107 | 103% | 95.8% | 105 | 96.6% | 108% | 101 | 99.5 | 98.9 | 116% | 99.5% | 99.1 | 102% | 91.4% | 98.1% | 103% | 97.7% | 106% | –
COc1ccc(-c2nc3sccn3c2/C=C/C(=O)c2c[nH]c3ccccc23)cc1 | 57.3% | 78.9 | 32.7% | – | 61.3 | 78.5% | 82.7% | 87.2 | – | 60.5 | 79.7% | 39.1% | 92.2 | 46.2% | – | 58.8% | 76.1% | – | 76.7% | 69.8
O=[N+]([O-])c1ccc2[nH]cc(-c3c4ccsc4cc4[nH]c5ccc([N+](=O)[O-])cc5c34)c2c1 | -14.3% (active) | – | -5.82% (active) | -42.2% (active) | 19.3 | -4.03% (active) | -44.9% (active) | 41.8 | – | 11.3 | -14.5% (active) | -24.3% (active) | 13.4 | 6.49% (active) | 9.2% (active) | -7.86% (active) | 14.5% | 0.522% (active) | 27.1% | 30.1
Cc1nc(Nc2ccc(NC(=S)Nc3ccccc3)cc2)nc2nc(SCc3ccccc3)[nH]c(=O)c12 | 104% | 72.1 | 76.9% | -24% (active) | 98.4 | 169% | 63.3% | 74.8 | – | 108 | 120% | 104% | 102 | 100% | 100% | 99.7% | – | 101% | 115% | –

From PubChem BioAssay (NCI)
